The full list was thinned out, with hits kept by preference.
DAT uptake mod: modulates human dopamine transporter uptake under cocaine; AID 449768; B-score at 10 µM; LLC-PK1 hDAT cells, [14C]-dopamine uptake with cocaine IC80; actives deviate in either direction; Q01959; actives 1.3% (n = 110,000);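 active = Z score or B-score, a plate-position-corrected score, falls beyond the plate's 99.7% confidence bounds, in either direction; inactive = both scores lie inside the 99.7% bounds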;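 also: scored against the spread of the other compound wells on the same plate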
BAP1 inh: inhibitors of human BAP1 deubiquitinase. recombinant BAP1, Ub-AMC hydrolysis fluorescence kinetic; hits give low values. calls only at 20 µM. actives 0.48% (n = 72,000). AID 436;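 active = activity remaining at or below 50% of control, provided the compound also passes the data quality filters; inactive = the rest, including low values that fail the filters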;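 also: 100% = DMSO wells rate and 0% = substrate alone blank rate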
D1 allo mod: allosteric modulators of human D1 dopamine receptor | P21728 | HEK293 D1, CRE-luciferase, dopamine EC30 potentiation; actives deviate in either direction | B-score at 10 µM | actives 5.9% (n = 58,000);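 active = luminescence count or its row- and column-corrected plate score outside the 99.7% band of the plate's sample wells, on either side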
Target sequence (P21728 whole entry, looked up): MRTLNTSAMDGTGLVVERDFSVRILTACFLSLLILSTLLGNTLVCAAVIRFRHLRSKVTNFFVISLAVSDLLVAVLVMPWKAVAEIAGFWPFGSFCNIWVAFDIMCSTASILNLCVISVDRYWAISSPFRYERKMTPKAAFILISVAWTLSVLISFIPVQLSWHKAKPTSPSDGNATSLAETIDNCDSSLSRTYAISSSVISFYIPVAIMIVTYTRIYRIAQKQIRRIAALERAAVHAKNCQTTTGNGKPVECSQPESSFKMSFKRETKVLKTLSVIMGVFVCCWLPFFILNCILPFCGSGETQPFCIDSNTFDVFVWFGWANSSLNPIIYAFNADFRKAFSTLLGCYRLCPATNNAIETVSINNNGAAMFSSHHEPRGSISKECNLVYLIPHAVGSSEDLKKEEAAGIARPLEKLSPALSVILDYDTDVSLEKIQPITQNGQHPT
D1 PAM confirm: D1 receptor (human) allosteric modulation, confirmed; shares compounds with D1 allo mod; HEK293 D1 CRE-luciferase, dopamine EC30 potentiation; hits give high values; luminescence at 10 µM; actives 88% (n = 2,200);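 active = luminescence in either of two replicates above the same-plate mean plus 3 SD of the low-dose dopamine control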
D1 ag no DA: D1 (human) signaling in absence of dopamine; shares compounds with D1 allo mod; HEK293 D1 CRE-luciferase, luminescence, no dopamine; hits give high values; luminescence at 10 µM; actives 0.8% (n = 1,900); in the data active = luminescence above about 3900
Isoprot counter: isoproterenol response counter-screen activity for D1 modulators. shares compounds with D1 allo mod. HEK293 D1 CRE-luciferase, isoproterenol EC30 counter-screen; hits give high values. luminescence at 10 µM. actives 63% (n = 2,200). AID 647;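 active = luminescence in either replicate above plate mean of wells with a partly effective reference agonist dose plus 3 SD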;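 also: isoproterenol raises cAMP through native beta-adrenoceptor Gs so signal bypasses D1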
* marks the source's active call; other numbers are inactive results; i = inactive; . = not tested or not shown.

SMILES	DAT uptake mod	BAP1 inh	D1 allo mod	D1 PAM confirm	D1 ag no DA	Isoprot counter
Cc1ccc2[nH]c(=O)c(CN(CCc3ccccc3)C(=O)N3CCOCC3)cc2c1	0.99	i	-0.1	.	.	.
CC1(Cc2ccc3c(c2)OCO3)NC(=O)NC1=O (centres undefined)	-1.1	i	-0.63	.	.	.
FC(F)(F)c1cc(-c2ccccc2)nc(N2CCCCC2)n1	-0.66	.	0.47	.	.	.
COc1ccc(CCNS(=O)(=O)c2ccc3c(c2)OCCO3)cc1OC	0.68	.	5.2*	11256*	1696	2820
COc1ccccc1NC(=O)c1c(NC(=O)c2ccccc2C)sc2c1CCCC2	.	i	.	.	.	.
N#Cc1cccc(C(c2nnnn2Cc2ccccc2)N2CCCC2)c1 (centres undefined)	0.047	i	-0.75	.	.	.
O=C(Nc1ccccc1Cl)NC1(C(=O)N2CCCCC2)CCCCC1	-1.1	.	.	.	.	.
COc1cccc(-c2nn3c(-c4cc(C)[nH]n4)nnc3s2)c1	-0.36	i	3.4*	6292*	2016	2620
CCC(=O)N1CCN(CCN=Cc2c(O)n(C3CCCCC3)c(=O)n(C3CCCCC3)c2=O)CC1	.	i	-0.13	.	.	.
CC1(C)CC(=O)C2=C(C1)OC(N)=C(C#N)C2CCc1ccccc1 (centres undefined)	0.76	i	8.9*	20388*	1576	3000*
Cc1ccc(C(=O)OCC(=O)Nc2ccc(N(C)C)cc2)cc1NC(=O)c1ccco1	0.51	.	.	.	.	.
COc1ccc(-c2ccc(=O)n(CC(=O)NCc3ccco3)n2)cc1	-0.24	i	2.3	.	.	.
CSc1sc(C(=O)O)c2c1C(=O)CC(C)(C)C2	0.37	.	.	.	.	.
Cc1cc(C(F)(F)F)nc(SCC(=O)NCc2cccc(C(F)(F)F)c2)n1	.	i	.	.	.	.
CC1(C)CC(=O)C2=C(C1)Nc1ccccc1N(C(=O)Cc1ccc(Cl)cc1)C2c1cccs1 (centres undefined)	.	i	.	.	.	.
CCOC(=O)c1cccnc1SCc1cc(=O)n2ccccc2n1	1	i	4.4*	10728*	1604	3652*
CC(C)Cn1c(N2CCCCC2)nc2c1c(=O)[nH]c(=O)n2C	.	i	.	.	.	.
Cc1cnc(N)c2c(=O)oc3ccccc3c12	-1.6	.	9.8*	17776*	.	5024*
CC(=O)c1c(OC(=O)c2cccc(Br)c2)c2ccccc2n1C	.	i	.	.	.	.
Cc1ccc(C)c(C(=O)c2ccc(N)cc2)c1	.	i	.	.	.	.
Fc1ccc(-c2csc3nnc(SCc4cccnc4)n23)cc1	0.93	i	17*	26500*	1540	7444*
CN(CCCNC(=O)c1cccc(N2CCCC2=O)c1)c1ccccc1	2.5	i	.	.	.	.
O=C(O)CSc1ccccc1C(=O)O	0.65	.	.	.	.	.
Cc1ccc(S(=O)(=O)c2cc3c(=O)n4cc(C)ccc4nc3n(CC3CCCO3)c2=N)cc1 (centres undefined)	.	i	0.75	.	.	.
CC1(C)Cc2c(sc3c2c(=N)n(Cc2ccco2)c(=O)n3Cc2ccc(F)cc2)CO1	0.82	.	23*	17584*	1640	9976*
SMILES	DAT uptake mod	BAP1 inh	D1 allo mod	D1 PAM confirm	D1 ag no DA	Isoprot counter
CCOC(=O)c1ccc(N2C(=O)C(O)=C(C(C)=O)C2c2ccc(O)c(OC)c2)cc1 (centres undefined)	0.18	i	2.5*	5200	1280	2220
CC(=O)Nc1ccc(C(=O)NC(CC(=O)O)c2ccc(Cl)cc2)cc1 (centres undefined)	-0.35	.	.	.	.	.
CCSc1nc2cc(C(=O)OC)ccc2c(=O)n1CC	-1.2	i	10*	13500*	2048	3628*
Nc1nc2n(n1)C(c1cccs1)CC(c1ccccc1)N2 (centres undefined)	-0.3	i	14*	13800*	.	2964*
O=C(Nc1nccs1)c1ccc2c(c1)C(=O)N(c1ccc(Sc3ccc([N+](=O)[O-])cc3)cc1)C2=O	.	i	.	.	.	.
Cc1ccc(C2CC(C(F)(F)F)n3nc(C(=O)N4CCN(c5ccccc5)CC4)c(Cl)c3N2)cc1 (centres undefined)	.	i	.	.	.	.
COc1ccc(-c2ccc(=O)n(Cc3cc(=O)n4ccccc4n3)n2)cc1	1.2	i	26*	20696*	1572	4180*
N#Cc1c(N=Cc2cccc3ccccc23)sc2c1CCCC2	.	i	.	.	.	.
O=c1[nH]c(SCc2nc3c(cnn3-c3ccccc3)c(=O)[nH]2)nc2ccccc12	0.48	.	.	.	.	.
CCNC(=S)NNC(=O)c1cccnc1	-0.43	.	.	.	.	.
Cc1ccc(CCNS(=O)(=O)c2cnc[nH]2)cc1	0.0069	i	3.2*	6464*	1552	2536
CC1CCN(S(=O)(=O)c2ccc(C(C)(C)C)cc2)CC1	.	i	.	.	.	.
Cc1ccc(S(=O)(=O)N2CCC(C(=O)N3CCCC(C(F)(F)F)C3)CC2)cc1 (centres undefined)	.	i	.	.	.	.
N#Cc1c(-c2ccco2)cc(-c2cccnc2)nc1N	0.15	i	8.3*	14352*	1676	5436*
COc1ccccc1N=c1oc2ccccc2cc1C(=O)Nc1cccc(C(F)(F)F)c1	.	i	.	.	.	.
CC(C)CN(CC(C)C)C(=O)CN1C(=O)c2ccccc2C1=O	.	i	.	.	.	.
COc1ccc(C2=Nn3c(nnc3-c3cccnc3)SC2)cc1	-0.42	i	5.6*	10056*	1736	3892*
COC(=O)C1=C(NC(=O)NC(=O)N(C)S(=O)(=O)c2ccc(C)cc2)CCS1	.	i	.	.	.	.
O=C(NCCCn1ccnc1)c1cccc([N+](=O)[O-])c1	.	i	.	.	.	.
O=C1c2ccccc2C(=O)c2c1cccc2N1CCOCC1	-1.9	.	.	.	.	.
CCCc1nnc2n1N=C(c1ccc(OC)cc1)CS2	.	i	.	.	.	.
Oc1c(-c2ccc(F)cc2)c2nc3ccccc3nc2c2ccccc12	.	i	.	.	.	.
FC(F)(F)c1cccc(-c2ccc(-c3csnn3)o2)c1	-0.22	.	24*	5424	1700	2612
COc1ccccc1CNC(=O)c1oc2ccc(S(=O)(=O)N3CCCC3)cc2c1C	0.86	i	30*	19660*	1724	7368*
CCn1cc(C(=O)NCc2ccccc2OC)c(=O)c2cc(S(=O)(=O)N(C)C)ccc21	0.66	i	7.8*	13952*	1756	5432*
SMILES	DAT uptake mod	BAP1 inh	D1 allo mod	D1 PAM confirm	D1 ag no DA	Isoprot counter
Cn1ccnc1Sc1nc(Nc2cccc(Cl)c2)nc(N2CCOCC2)n1	1.5	i	8.4*	15596*	1596	5272*
Cc1cccc(-n2ncc3c(NCc4ccccc4)ncnc32)c1	2	i	-0.79	.	.	.
O=S1(=O)N=C(N2CCc3ccccc3C2)c2ccccc21	-0.58	i	2.4*	6388*	1564	2628
Cc1sc2nc(CN3CCN(S(=O)(=O)c4cccc5nonc45)CC3)[nH]c(=O)c2c1C	1.4	i	3.6*	8576*	1552	2692
CCOC(=O)Cn1nnnc1CN(Cc1ccccc1)Cc1cc2cc(CC)ccc2[nH]c1=O	0.7	i	2	.	.	.
CN(C)c1ccc(C(CC(=O)O)NC(=O)c2ccc(Cl)cc2)cc1 (centres undefined)	0.13	i	18*	5248	.	2524
Cc1ccc(Cn2nnc3c(=O)[nH]c(C4CCN(C(=O)c5cccs5)CC4)nc32)cc1	0.34	i	2	.	.	.
Cc1ccc(S(=O)(=O)C(C#N)c2nc3ccccc3nc2N2CCCCC2)cc1 (centres undefined)	.	i	-0.3	.	.	.
N#Cc1nc(N2CCCCC2)nc(N2CCOCC2)n1	-0.53	i	7.5*	9460*	.	3104*
CCOC(=O)C(C)Sc1nc2c(cnn2-c2ccc(C)cc2)c(=O)[nH]1 (centres undefined)	-0.15	i	1	.	.	.
